From PubChem BioAssay (NCI) come the findings set out here.

Compounds without any hit were thinned out: in the full panel of roughly 83,000, 20% have a hit.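 Values shown are percent growth following 48 h exposure of cells in 96-well plates to a single concentration of compound; below 10 was considered active.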 Unmarked numbers belong to inactive results. Activity calls are given as the source filed them.

Test systems include DU-145 prostate; K-562 leukemia; MALME-3M melanoma; MDA-MB-231 breast; RXF 393 renal; SF-268 CNS; SF-295 CNS; SF-539 CNS; UACC-257 melanoma; M14 melanoma; HCT-15 colon; HT29 colon; SNB-75 CNS; SNB-19 CNS; PC-3 prostate; SK-MEL-5 melanoma; UACC-62 melanoma; LOX IMVI melanoma; SK-MEL-28 melanoma.
Test in all cases: NCI-60 one-dose screen, 48 h (100 = growth as untreated, 0 = no growth, -100 = all killed)
Conditions in all cases: 10 µM unless noted

For `CCCCCCCCCCCCCCCCCCOc1ccccc1CC(=O)NCC[N+]1(C)CCCC1`, the growth was 56.8% in the assay on DU-145 prostate; 36.9% with K-562 leukemia; 52.4% in the assay with MALME-3M melanoma; 43.1% in the assay on MDA-MB-231 breast; 4.86% (active) in the assay on RXF 393 renal; 31% in the assay on SF-268 CNS. For the same molecule, the growth in the assay with SF-295 CNS was 86.5%; in the assay on SF-539 CNS, 82.1%; in the assay with UACC-257 melanoma, 93.2%; in the assay with M14 melanoma, 65.8%; with HCT-15 colon, 93.9%; with HT29 colon it was 8.69% (active). Besides, the growth was 45% with SNB-75 CNS; 35.2% with SNB-19 CNS; 4.91% (active) in the assay with PC-3 prostate; 73% in the assay on SK-MEL-5 melanoma; 43.2% in the assay on UACC-62 melanoma; 53.4% in the assay on LOX IMVI melanoma. Also, the growth with SK-MEL-28 melanoma was 84.2%.
Regarding `COc1cc(C(=O)n2nc(N3CCN(C)CC3)c3cc(N)ccc32)cc(OC)c1OC`, the growth in the assay with DU-145 prostate was 22.5%; in the assay on K-562 leukemia, 10.4%; in the assay on MALME-3M melanoma, 65.3%; with MDA-MB-231 breast, 50.3%; with RXF 393 renal it was -13.3% (active); with SF-268 CNS, 47.2%. Also, the growth was 4.42% (active) in the assay with SF-295 CNS; -14.1% (active) in the assay with SF-539 CNS; 85.3% in the assay with UACC-257 melanoma; 2.63% (active) in the assay on M14 melanoma; 37% in the assay on HCT-15 colon; 86.8% with HT29 colon. Moreover, the growth is 39.9% with SNB-75 CNS; 35.2% in the assay with SNB-19 CNS; 50.1% in the assay with PC-3 prostate; 27.3% in the assay on SK-MEL-5 melanoma; 26.2% in the assay with UACC-62 melanoma; 35.5% with LOX IMVI melanoma. Further, the growth with SK-MEL-28 melanoma was 65.8%.
Consider `COc1cc(CNC(=O)CCCC/C=C/C(C)C)ccc1OCc1nnc(Nc2ccc([N+](=O)[O-])cc2)o1`, for which the growth with DU-145 prostate is 62%; in the assay on K-562 leukemia it was 59.6%; in the assay with MALME-3M melanoma it was 69.6%; with MDA-MB-231 breast it was 67.1%; in the assay on RXF 393 renal, 54.1%; in the assay with SF-268 CNS it was 79.7%. The growth was 64.9% with SF-295 CNS; 70.2% in the assay with SF-539 CNS; 77.6% in the assay with UACC-257 melanoma; 66.4% in the assay with M14 melanoma; 81.2% with HCT-15 colon; 71.7% with HT29 colon. Moreover, the growth with SNB-75 CNS is 48.7%; with SNB-19 CNS it was 54%; in the assay with PC-3 prostate, 37.6%; in the assay on SK-MEL-5 melanoma it was 46.3%; in the assay with UACC-62 melanoma it was 39.6%; in the assay on LOX IMVI melanoma, 55.2%. For the same molecule, the growth in the assay on SK-MEL-28 melanoma was 74.3%.
For the molecule `CCN1CCN(Cc2cn(CC(=O)Nc3ccc4c(ccn4Cc4ccccc4)c3)nn2)CC1`, the growth with DU-145 prostate was 105%; with K-562 leukemia, 94.8%; in the assay on MALME-3M melanoma, 99.5%; with MDA-MB-231 breast, 91.5%; in the assay with RXF 393 renal, 111%; in the assay with SF-268 CNS it was 95.9%. In addition, the growth in the assay with SF-295 CNS was 105%; in the assay on SF-539 CNS it was 102%; with UACC-257 melanoma it was 103%; in the assay on M14 melanoma, 98.7%; with HCT-15 colon, 109%; in the assay on HT29 colon, 102%. The growth was 86.8% with SNB-75 CNS; 98.4% in the assay on SNB-19 CNS; 96.4% in the assay on PC-3 prostate; 99.9% in the assay with SK-MEL-5 melanoma; 95% in the assay on UACC-62 melanoma; 103% in the assay with LOX IMVI melanoma. In addition, the growth in the assay with SK-MEL-28 melanoma is 105%.
As for `O=[N+]([O-])/C(=C/C=C/c1ccccc1)c1ccccc1`, the growth was 26% in the assay on DU-145 prostate; 24.4% in the assay with K-562 leukemia; 96.1% with MALME-3M melanoma; 61.7% with MDA-MB-231 breast; 35.4% in the assay with RXF 393 renal; 35.3% with SF-268 CNS. The growth with SF-295 CNS is 91.5%; in the assay with SF-539 CNS it was 36.8%; in the assay with UACC-257 melanoma, 77%; in the assay on M14 melanoma, 37.8%; in the assay with HCT-15 colon, 10.8%; with HT29 colon it was 26.9%. Further, the growth in the assay on SNB-75 CNS is 57.3%; with SNB-19 CNS, 85.9%; in the assay on PC-3 prostate, 43.6%; with SK-MEL-5 melanoma, 82.4%; in the assay with UACC-62 melanoma, 70.5%; with LOX IMVI melanoma, -0.767% (active). In the assay with SK-MEL-28 melanoma, the growth was 12.6%.
As for `C=C(C)[C@@H]1CC[C@]2(C(=O)NCCNCCN)CC[C@]3(C)[C@H](CC[C@@H]4[C@@]5(C)C/C(=C/c6ccncc6)C(=O)C(C)(C)[C@@H]5CC[C@]43C)[C@@H]12`, the growth in the assay on DU-145 prostate is 106%; with K-562 leukemia it was 86.4%; in the assay on MALME-3M melanoma it was 106%; in the assay with MDA-MB-231 breast it was 96.7%; in the assay with RXF 393 renal, 103%; in the assay with SF-268 CNS, 88.5%. Also, the growth in the assay with SF-295 CNS was 100%; in the assay on SF-539 CNS, 95.1%; with UACC-257 melanoma, 105%; in the assay with M14 melanoma, 89.8%; in the assay with HCT-15 colon it was 91.4%; in the assay on HT29 colon it was 96%. The growth in the assay on SNB-75 CNS is 78.1%; with SNB-19 CNS it was 90.2%; in the assay with PC-3 prostate it was 88.8%; with SK-MEL-5 melanoma it was 96.3%; in the assay with UACC-62 melanoma, 86.6%; with LOX IMVI melanoma, 96%. Further, the growth in the assay with SK-MEL-28 melanoma was 99.2%.
Turning to `CC(C)CCNC(=O)Cn1cccc(NC(=O)OCc2ccccc2)c1=O`, the growth in the assay on DU-145 prostate was 109%; with K-562 leukemia it was 114%; in the assay on MALME-3M melanoma it was 104%; with MDA-MB-231 breast, 107%; with RXF 393 renal it was 106%; with SF-268 CNS, 102%. Besides, the growth was 107% in the assay with SF-295 CNS; 115% in the assay with SF-539 CNS; 104% with UACC-257 melanoma; 116% with M14 melanoma; 111% in the assay with HCT-15 colon; 108% in the assay on HT29 colon. The growth in the assay on SNB-75 CNS is 79.9%; in the assay on SNB-19 CNS it was 103%; with PC-3 prostate it was 92.3%; with SK-MEL-5 melanoma, 96.1%; with UACC-62 melanoma, 111%; in the assay on LOX IMVI melanoma, 89.8%. For the same molecule, the growth in the assay on SK-MEL-28 melanoma was 98.8%.
As for `Nc1ncnc2c1N=C(c1ccc(Cl)cc1)CC(c1ccc3c(c1)OCO3)N2` (configuration not stated), the growth with DU-145 prostate is 109%; with K-562 leukemia, 71.3%; with MALME-3M melanoma, 116%; in the assay with MDA-MB-231 breast, 88.6%; in the assay with RXF 393 renal, 80.9%; with SF-268 CNS, 91.1%. Also, the growth was 128% in the assay on SF-295 CNS; 88.3% in the assay with SF-539 CNS; 110% in the assay on UACC-257 melanoma; 118% with M14 melanoma; 98.6% in the assay with HCT-15 colon; 91.7% with HT29 colon. For the same molecule, the growth was 85.7% in the assay with SNB-75 CNS; 86.4% with SNB-19 CNS; 85.2% with PC-3 prostate; 98% in the assay with SK-MEL-5 melanoma; 94.8% in the assay with UACC-62 melanoma; 96.5% in the assay on LOX IMVI melanoma. Further, in the assay on SK-MEL-28 melanoma, the growth was 99.8%.
